Test results from ChEMBL document CHEMBL1961873, “Compounds: GSK PKIS; Assays: Nanosyn kinase panel” (2012).

How the values were obtained:
[1] = biological target: Platelet-derived growth factor receptor beta (Homo sapiens) (UniProt P09619); settings: at 1 µM;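 further: each value is a mean percent inhibition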
[2] = biological target: Tyrosine-protein kinase FRK (Homo sapiens) (UniProt P42685); settings: at 0.1 µM
[3] = biological target: Tyrosine-protein kinase FRK (Homo sapiens) (UniProt P42685); settings: at 1 µM
[4] = biological target: Protein-tyrosine kinase 2-beta (Homo sapiens) (UniProt Q14289); settings: at 0.1 µM
Sequence of Protein-tyrosine kinase 2-beta (Homo sapiens) (Q14289 whole entry, looked up): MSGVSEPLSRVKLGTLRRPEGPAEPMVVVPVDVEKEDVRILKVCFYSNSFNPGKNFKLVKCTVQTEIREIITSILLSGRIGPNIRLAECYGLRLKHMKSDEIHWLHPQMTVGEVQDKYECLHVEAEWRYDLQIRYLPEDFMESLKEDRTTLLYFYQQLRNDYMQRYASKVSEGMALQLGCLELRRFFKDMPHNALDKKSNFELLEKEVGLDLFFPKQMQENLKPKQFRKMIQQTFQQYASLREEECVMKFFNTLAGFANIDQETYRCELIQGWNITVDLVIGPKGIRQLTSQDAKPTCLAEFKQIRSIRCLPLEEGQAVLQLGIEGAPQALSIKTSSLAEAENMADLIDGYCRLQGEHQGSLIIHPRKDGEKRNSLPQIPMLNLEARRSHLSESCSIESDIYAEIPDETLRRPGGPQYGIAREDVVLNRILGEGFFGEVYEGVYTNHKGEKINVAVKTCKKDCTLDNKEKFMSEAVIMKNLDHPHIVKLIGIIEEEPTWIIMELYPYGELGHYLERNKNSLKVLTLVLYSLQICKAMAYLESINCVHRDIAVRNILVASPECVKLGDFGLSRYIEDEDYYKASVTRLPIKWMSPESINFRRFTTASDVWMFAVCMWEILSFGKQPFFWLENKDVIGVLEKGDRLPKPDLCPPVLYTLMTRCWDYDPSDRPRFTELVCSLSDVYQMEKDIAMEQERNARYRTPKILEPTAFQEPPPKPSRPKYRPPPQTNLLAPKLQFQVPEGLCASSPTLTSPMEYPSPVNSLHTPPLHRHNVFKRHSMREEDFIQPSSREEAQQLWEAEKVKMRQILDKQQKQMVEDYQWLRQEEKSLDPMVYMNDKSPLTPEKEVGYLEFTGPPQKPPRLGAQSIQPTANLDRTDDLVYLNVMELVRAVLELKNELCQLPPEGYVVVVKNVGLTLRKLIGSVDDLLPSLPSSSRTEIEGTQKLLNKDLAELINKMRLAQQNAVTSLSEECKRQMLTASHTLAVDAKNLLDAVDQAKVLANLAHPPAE

[5] = biological target: Protein-tyrosine kinase 2-beta (Homo sapiens) (UniProt Q14289); settings: at 1 µM
[6] = biological target: Proto-oncogene tyrosine-protein kinase receptor Ret (Homo sapiens) (UniProt P07949); settings: at 0.1 µM
Sequence of Proto-oncogene tyrosine-protein kinase receptor Ret (Homo sapiens) (P07949 whole entry): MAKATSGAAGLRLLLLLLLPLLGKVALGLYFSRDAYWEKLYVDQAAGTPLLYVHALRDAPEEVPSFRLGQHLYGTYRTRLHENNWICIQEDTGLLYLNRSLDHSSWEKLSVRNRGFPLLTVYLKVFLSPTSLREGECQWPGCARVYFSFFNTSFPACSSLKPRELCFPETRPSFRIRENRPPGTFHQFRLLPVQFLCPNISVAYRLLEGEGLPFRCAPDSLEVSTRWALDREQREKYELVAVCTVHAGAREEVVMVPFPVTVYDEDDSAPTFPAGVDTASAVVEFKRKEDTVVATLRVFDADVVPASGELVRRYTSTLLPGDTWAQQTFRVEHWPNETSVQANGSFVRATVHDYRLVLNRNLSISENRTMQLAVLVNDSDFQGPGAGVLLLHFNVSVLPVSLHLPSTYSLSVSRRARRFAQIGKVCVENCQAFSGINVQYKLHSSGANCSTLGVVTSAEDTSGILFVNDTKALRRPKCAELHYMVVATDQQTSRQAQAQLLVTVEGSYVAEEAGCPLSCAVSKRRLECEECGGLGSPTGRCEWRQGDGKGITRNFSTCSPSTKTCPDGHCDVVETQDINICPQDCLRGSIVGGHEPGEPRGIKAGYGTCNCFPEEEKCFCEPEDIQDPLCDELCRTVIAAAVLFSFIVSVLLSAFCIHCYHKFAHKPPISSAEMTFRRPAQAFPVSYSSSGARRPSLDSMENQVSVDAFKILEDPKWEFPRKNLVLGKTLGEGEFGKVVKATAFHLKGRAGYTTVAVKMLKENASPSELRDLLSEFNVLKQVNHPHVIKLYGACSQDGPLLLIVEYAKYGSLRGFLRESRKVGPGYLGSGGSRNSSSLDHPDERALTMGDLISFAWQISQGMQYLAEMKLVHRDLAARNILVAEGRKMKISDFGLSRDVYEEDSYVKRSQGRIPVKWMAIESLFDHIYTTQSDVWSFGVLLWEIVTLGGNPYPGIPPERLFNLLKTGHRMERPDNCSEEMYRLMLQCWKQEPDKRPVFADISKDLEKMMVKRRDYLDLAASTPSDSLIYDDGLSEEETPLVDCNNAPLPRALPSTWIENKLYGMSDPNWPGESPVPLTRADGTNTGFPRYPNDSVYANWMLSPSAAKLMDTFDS

[7] = biological target: Proto-oncogene tyrosine-protein kinase receptor Ret (Homo sapiens) (UniProt P07949); settings: at 1 µM
[8] = tested on: Proto-oncogene tyrosine-protein kinase receptor Ret (Homo sapiens), P07949 [V804L]; settings: at 0.1 µM
Sequence of Proto-oncogene tyrosine-protein kinase receptor Ret (Homo sapiens), P07949 [V804L] (P07949 whole entry V804L): as the sequence (P07949 whole entry) above, with V804L counted along it

[9] = tested on: Proto-oncogene tyrosine-protein kinase receptor Ret (Homo sapiens), P07949 [V804L]; settings: at 1 µM
[10] = tested on: Proto-oncogene tyrosine-protein kinase receptor Ret (Homo sapiens), P07949 [Y791F]; settings: at 0.1 µM
Sequence of Proto-oncogene tyrosine-protein kinase receptor Ret (Homo sapiens), P07949 [Y791F] (P07949 whole entry Y791F): as the sequence (P07949 whole entry) above, with Y791F counted along it

[11] = tested on: Proto-oncogene tyrosine-protein kinase receptor Ret (Homo sapiens), P07949 [Y791F]; settings: at 1 µM
[12] = biological target: Macrophage-stimulating protein receptor (Homo sapiens) (UniProt Q04912); settings: at 0.1 µM
[13] = biological target: Macrophage-stimulating protein receptor (Homo sapiens) (UniProt Q04912); settings: at 1 µM
[14] = biological target: Proto-oncogene tyrosine-protein kinase ROS (Homo sapiens) (UniProt P08922); settings: at 0.1 µM
[15] = biological target: Proto-oncogene tyrosine-protein kinase ROS (Homo sapiens) (UniProt P08922); settings: at 1 µM
[16] = biological target: Proto-oncogene tyrosine-protein kinase Src (Homo sapiens) (UniProt P12931); settings: at 0.1 µM
Sequence of Proto-oncogene tyrosine-protein kinase Src (Homo sapiens) (P12931 2-536 limits assumed): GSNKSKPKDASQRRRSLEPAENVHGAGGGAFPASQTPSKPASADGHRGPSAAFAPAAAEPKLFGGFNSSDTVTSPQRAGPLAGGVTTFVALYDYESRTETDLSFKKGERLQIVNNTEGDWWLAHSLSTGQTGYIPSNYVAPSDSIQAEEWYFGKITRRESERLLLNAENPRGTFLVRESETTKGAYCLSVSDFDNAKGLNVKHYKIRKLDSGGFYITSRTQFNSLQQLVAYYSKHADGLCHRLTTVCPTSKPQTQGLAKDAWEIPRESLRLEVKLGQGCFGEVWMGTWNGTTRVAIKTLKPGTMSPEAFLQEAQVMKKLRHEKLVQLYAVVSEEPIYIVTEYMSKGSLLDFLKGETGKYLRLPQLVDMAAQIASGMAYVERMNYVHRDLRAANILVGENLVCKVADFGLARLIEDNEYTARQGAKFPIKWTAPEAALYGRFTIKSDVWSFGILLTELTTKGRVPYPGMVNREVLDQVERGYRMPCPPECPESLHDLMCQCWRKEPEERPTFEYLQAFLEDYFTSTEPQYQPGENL

[17] = biological target: Proto-oncogene tyrosine-protein kinase Src (Homo sapiens) (UniProt P12931); settings: at 1 µM
[18] = biological target: Tyrosine-protein kinase Srms (Homo sapiens) (UniProt Q9H3Y6); settings: at 0.1 µM
Sequence of Tyrosine-protein kinase Srms (Homo sapiens) (Q9H3Y6 whole entry): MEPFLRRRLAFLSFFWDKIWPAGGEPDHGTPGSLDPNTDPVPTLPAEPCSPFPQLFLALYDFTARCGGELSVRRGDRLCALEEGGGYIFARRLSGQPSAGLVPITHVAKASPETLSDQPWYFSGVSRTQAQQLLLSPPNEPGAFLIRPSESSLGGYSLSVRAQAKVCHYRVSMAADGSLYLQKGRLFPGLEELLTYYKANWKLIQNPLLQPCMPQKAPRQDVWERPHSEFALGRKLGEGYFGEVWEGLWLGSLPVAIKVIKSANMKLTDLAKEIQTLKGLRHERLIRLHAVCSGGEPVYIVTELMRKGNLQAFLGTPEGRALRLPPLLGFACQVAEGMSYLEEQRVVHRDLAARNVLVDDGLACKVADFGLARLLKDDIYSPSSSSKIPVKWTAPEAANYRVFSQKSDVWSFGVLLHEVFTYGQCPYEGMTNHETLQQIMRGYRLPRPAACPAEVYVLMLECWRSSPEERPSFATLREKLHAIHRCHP

[19] = biological target: Tyrosine-protein kinase Srms (Homo sapiens) (UniProt Q9H3Y6); settings: at 1 µM
[20] = biological target: Tyrosine-protein kinase SYK (Homo sapiens) (UniProt P43405); settings: at 0.1 µM;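 further: reported percentages are mean inhibition values for SYK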

Sequence of Tyrosine-protein kinase FRK (Homo sapiens) (P42685 whole entry): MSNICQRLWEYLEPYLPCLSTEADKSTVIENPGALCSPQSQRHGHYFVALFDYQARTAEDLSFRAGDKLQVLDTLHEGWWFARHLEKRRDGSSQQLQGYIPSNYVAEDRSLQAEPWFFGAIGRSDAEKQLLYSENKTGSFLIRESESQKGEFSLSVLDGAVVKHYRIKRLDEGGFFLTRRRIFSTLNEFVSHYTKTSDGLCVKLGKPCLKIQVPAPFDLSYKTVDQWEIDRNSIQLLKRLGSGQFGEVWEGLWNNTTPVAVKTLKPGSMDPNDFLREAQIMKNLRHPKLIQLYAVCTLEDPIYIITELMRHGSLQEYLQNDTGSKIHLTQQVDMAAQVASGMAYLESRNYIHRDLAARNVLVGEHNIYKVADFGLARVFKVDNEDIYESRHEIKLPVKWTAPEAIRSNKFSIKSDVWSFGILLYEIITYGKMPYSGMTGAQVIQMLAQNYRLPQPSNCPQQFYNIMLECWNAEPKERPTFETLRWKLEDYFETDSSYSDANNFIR
Sequence of Platelet-derived growth factor receptor beta (Homo sapiens) (P09619 whole entry): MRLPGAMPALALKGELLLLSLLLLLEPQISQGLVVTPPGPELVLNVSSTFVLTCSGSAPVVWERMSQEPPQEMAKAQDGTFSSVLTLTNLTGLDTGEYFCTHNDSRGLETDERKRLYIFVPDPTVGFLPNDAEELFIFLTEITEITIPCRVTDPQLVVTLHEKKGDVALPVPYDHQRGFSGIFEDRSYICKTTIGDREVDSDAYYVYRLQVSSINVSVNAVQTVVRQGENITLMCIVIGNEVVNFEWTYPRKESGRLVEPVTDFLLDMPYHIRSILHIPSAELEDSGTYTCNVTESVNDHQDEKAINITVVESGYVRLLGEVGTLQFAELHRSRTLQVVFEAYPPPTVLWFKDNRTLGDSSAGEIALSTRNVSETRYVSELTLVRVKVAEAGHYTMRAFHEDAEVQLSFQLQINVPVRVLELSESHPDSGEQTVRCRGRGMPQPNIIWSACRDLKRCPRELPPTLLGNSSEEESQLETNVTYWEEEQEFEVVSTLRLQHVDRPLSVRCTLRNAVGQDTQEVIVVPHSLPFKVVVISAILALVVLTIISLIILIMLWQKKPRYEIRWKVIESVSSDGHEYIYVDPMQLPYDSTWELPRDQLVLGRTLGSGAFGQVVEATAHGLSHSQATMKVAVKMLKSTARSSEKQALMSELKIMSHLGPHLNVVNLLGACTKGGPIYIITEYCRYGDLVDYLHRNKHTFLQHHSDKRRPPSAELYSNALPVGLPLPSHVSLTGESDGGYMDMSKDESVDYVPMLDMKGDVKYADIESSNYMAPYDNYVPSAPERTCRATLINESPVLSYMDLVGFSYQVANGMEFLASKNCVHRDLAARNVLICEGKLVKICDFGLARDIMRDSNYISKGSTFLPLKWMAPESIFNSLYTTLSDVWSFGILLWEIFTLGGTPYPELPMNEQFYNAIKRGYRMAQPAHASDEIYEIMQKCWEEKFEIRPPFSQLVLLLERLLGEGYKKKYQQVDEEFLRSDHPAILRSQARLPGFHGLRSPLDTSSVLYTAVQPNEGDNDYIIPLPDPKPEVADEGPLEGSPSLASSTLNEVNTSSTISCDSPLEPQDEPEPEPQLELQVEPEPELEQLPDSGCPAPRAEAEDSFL

SMILES	inhibition [1] [%]	inhibition [2] [%]	inhibition [3] [%]	inhibition [4] [%]	inhibition [5] [%]	inhibition [6] [%]	inhibition [7] [%]	inhibition [8] [%]	inhibition [9] [%]	inhibition [10] [%]	inhibition [11] [%]	inhibition [12] [%]	inhibition [13] [%]	inhibition [14] [%]	inhibition [15] [%]	inhibition [16] [%]	inhibition [17] [%]	inhibition [18] [%]	inhibition [19] [%]	inhibition [20] [%]
O=C(Nc1n[nH]c2nc(-c3ccco3)ccc12)C1CC1	5.96	0.93	1.05	1.43	0.04	8.2	9.6	4.51	8.22	4.94	8.66	-0.93	4.1	3	3.03	-4.02	4.81	1.77	1.57	-0.47
COc1cc2ncn(-c3cc(OCc4cccs4)c(C(N)=O)s3)c2cc1OC	72.5	1.41	1.32	3.08	6.94	11.9	43.5	7.23	24.7	15	54.5	5.86	7.33	7.93	30.5	3.31	17.6	2.39	7.35	0.21
CNC(=O)c1cncc(/C=C/c2c(C)cccc2C)c1	26.2	1.71	17.3	-2.5	-2.35	4.57	7.32	-0.1	6.46	1.16	17.6	1.75	0.77	-2.1	1.85	17.5	59	2.41	9.33	0.05
Fc1ccc(-c2ncn(C3CCNCC3)c2-c2ccnc(Oc3ccc(F)c(F)c3)n2)cc1	10.6	2.06	2.77	4.15	11.9	3.19	7.38	4.74	11.2	7.7	9.54	4.15	2.54	5.19	4.41	5.82	7.25	-3.17	-3.06	-1.2
Fc1ccc(-c2ncn(CCCN3CCOCC3)c2-c2ccncc2)cc1	6.02	0.05	-1.57	0.29	-0.89	0.8	2.72	-0.64	0.11	2.85	7.08	-2.7	0.97	2.12	4.63	3.31	1.01	-3.46	-3.16	2.97
Cc1nnc(-c2ccc(C)c(-c3ccc(C(=O)NCc4ccc(Cl)cc4)cc3)c2)o1	3.27	1.52	2.43	6.59	10.6	8.83	2.3	2.03	2.91	1.1	7.75	1.1	2.52	4.75	7.75	-1.25	7.15	-2.08	-0.92	-5.79
COc1cccc(-n2cnc3c(N/N=C/c4ccncc4)ncnc32)c1	49.9	-0.1	0.9	-4.12	10.5	3.89	13.9	-0.06	12.5	2.51	32.8	0.89	0.14	-1.03	4.38	12.5	50.4	2.47	6.19	1.9
C[C@@H](Oc1cc(-n2cnc3ccc(OC4CCN(C)CC4)cc32)sc1C(N)=O)c1ccccc1Cl	70.8	3.35	3.66	4.13	11.7	3.19	16.5	2.32	15.8	6.79	22	0.07	9.84	8.31	15.5	10.3	18.7	-0.74	-2.64	-0.76
COc1ccc(C2=C(N3CCc4ccccc43)C(=O)NC2=O)cc1	12.1	2.66	0.27	11.7	16	9.66	6.15	5.21	7.12	6.21	9.39	9.63	6.83	6.01	9.68	-1.55	10.8	7.78	14.7	-4.17
FC(F)(F)c1cccc(Nc2nccc(-c3cnn4nc(-c5ccccc5)ccc34)n2)c1	37.1	1.24	0.8	-1	7.77	0.18	2.88	3.76	4.5	3.91	9	3.97	1.8	0.97	9.02	5.04	8.31	-0.79	-0.77	-0.05
C/C(Nc1ccc(S(N)(=O)=O)cc1)=C1/C(=O)Nc2ccccc21	43.1	1.09	0.76	-1.67	17.8	6.38	35.9	13	53.9	5.97	40.3	5.82	4	3.08	8.7	-2.31	0.81	1.16	4.16	-1.12
O=C1Nc2ccc(I)cc2C1=Cc1cc(Br)c(O)c(Br)c1	2.27	2.55	4.15	5.41	3.05	5.98	7.84	1.81	12	6.36	5.79	8.18	13.2	6.23	8.1	8.18	14.2	2.19	27.2	1.97
COc1cc(N2CCN(C(C)C)CC2)ccc1Nc1nc(Nc2ccc(F)cc2C(=O)NC[C@@H](O)CO)c2cc[nH]c2n1	5.07	2.85	4.03	87.3	96.5	5.61	8.19	5.31	18.4	6.02	13.9	7.42	2.76	17.8	60	3.75	9.14	-2.12	-0.49	-1.02
O=C(Nc1n[nH]c2nc(-c3ccc(O)cc3)c(Br)cc12)C1CC1	41.3	14.7	2.41	9.91	18.5	11.8	28.1	5.98	21	12.1	36.3	2.95	6.19	5.89	11.1	-2.92	20.3	2.23	17	-6.1
O=C1Nc2ccccc2/C1=C/Nc1ccc(-n2cncn2)cc1	33.4	2.78	3.04	11.7	24.7	15.4	48.6	20.2	67.3	12.9	53.2	7.27	6.25	6.51	8.39	9.95	19.2	0.3	-0.18	-1.28
Cc1ccc(NC(=O)c2ccoc2)cc1-c1ccc(C(=O)NCC2CC2)cc1	-0.8	0.1	2.51	0.3	-0.07	5.24	0.04	1.71	2.38	1.45	4.03	-2.83	-3.5	0.21	-0.03	5.81	4.32	-1.74	-2.77	-1.35
CCc1nccc2c1nc(-c1nonc1N)n2CC	14	0.24	-0.39	3.87	0.03	0.76	9.96	4.16	1.71	3.64	13.1	-3.47	4.96	3.74	5.33	-0.62	10.1	-1.58	-3.49	-1.01
O=C1NC(=O)C(c2cccc(Cl)c2)=C1Nc1ccc(Cl)c(C(=O)O)c1	8.9	-0.46	2.48	7.05	6.6	7.27	3.52	5.17	7.71	3.26	13.8	5.57	1.47	2	0.59	8.46	8.07	0.43	0.54	1.85
Fc1ccc(-c2nc3n(c2-c2ccncc2)CCS3)cc1	8.35	1.92	3.19	9.18	6.63	4.05	8.81	9.59	12.6	5.15	9.79	-2.87	6.64	7.49	6.54	3.03	8.62	-2.19	-4.01	-6.2
NS(=O)(=O)c1ccc(N/N=C2\C(=O)Nc3ccc(C(=O)NCCCn4ccnc4)cc32)cc1	68.9	2.01	2.76	14.3	20.9	12.5	51.9	38.7	76.2	14.2	59.8	-0.93	7.24	9.73	13.2	9.31	27.1	-1.71	1.02	-1.95
c1ccc(-c2n[nH]cc2-c2ccnc(-c3ccc(OCCN4CCOCC4)cc3)c2)nc1	52.2	2.08	0.63	-9.86	0.28	8.77	11.1	6.56	4.32	10	12.9	-5.76	3.22	7.93	11.1	1.88	4.39	4.69	3.57	11.6
Fc1ccc(-c2ncn(C3CCNCC3)c2-c2ccnc(Oc3ccc4c(c3)OCO4)n2)cc1	12.7	3.01	4.4	7	9.57	3.97	6.88	9.21	12.4	14.5	12.8	3.59	4.19	4.93	8.59	7.77	8.43	-2.94	-4.12	-0.62
O=C(NCC1CC1)c1ccc(-c2cccc(C(=O)NC3CC3)c2)cc1	8.57	1.88	0.07	1.01	8.49	3.9	7.06	1.77	7.1	8.82	24.5	4.01	0	3.69	6.33	2.23	7.22	-2.13	-0.43	-0.53
COC(=O)Nc1nc2ccc(Sc3ccc(NC(=O)Nc4cc(C(F)(F)F)ccc4F)cc3)cc2[nH]1	16.5	0.1	0.7	2.56	0.15	24.7	74.1	9.72	58	23	73.9	-5.81	-0.55	-2.6	0.19	17.4	12.5	1.2	-0.15	0.25
NS(=O)(=O)c1ccc(N/N=C2\C(=O)Nc3ccc(-c4cnco4)cc32)cc1	50.4	1.59	1.95	9.59	19.7	7.98	29	15	54	8.71	31.9	7.46	4.84	6.83	9.22	3.76	20.5	0.38	0.29	0.72
NCc1ccc(-n2c(-c3nonc3N)nc3cnccc32)cc1	37.3	1.83	1.83	11.2	9.24	5.69	7.7	7.22	9.65	7.37	7.16	2.95	2.64	15.3	33	9.83	9.77	-2.58	-2.9	-3.99
